Assay outcomes: PubChem, National Center for Advancing Translational Sciences (NCATS)
An excerpt weighted towards active compounds, which were near 3.5% of everything screened.
Sm TGR block: inhibitors of Schistosoma mansoni thioredoxin glutathione reductase; Q962Y6; Potency, µM (series often up to 114 µM), for inactives: at the top dose activity change, negative = inhibition, usual class: inhibitors; actives 3% (n = 360,000); AID 485364; purified TGR, DTNB reduction, TNB absorbance 405 nm; further: on the % scale 0 is the no-effect control and ±100 the full control effect; nearly all actives have a fitted effect of over 60% in size
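TGR 20 nM + NADPH 100 uM (dispensed conc.), cpd preinc 15 min RT; start with NADPH (500 uM addition) then DTNB (15 mM addition). Kinetic TNB absorbance, 405 nm filter. Four-parameter Hill fit across titration.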
LmPK inh: inhibitors of Leishmania mexicana pyruvate kinase. Q27686. purified LmPK, Kinase-Glo ATP luminescence, 1 h. Potency, µM (doses to about 57.5 µM), inactives show at the highest dose activity change, negative = inhibition, usual class: inhibitors. actives 0.37% (n = 290,000); further: on the % scale 0 is the no-effect control and ±100 the full control effect
Target sequence (Q27686 whole entry, looked up): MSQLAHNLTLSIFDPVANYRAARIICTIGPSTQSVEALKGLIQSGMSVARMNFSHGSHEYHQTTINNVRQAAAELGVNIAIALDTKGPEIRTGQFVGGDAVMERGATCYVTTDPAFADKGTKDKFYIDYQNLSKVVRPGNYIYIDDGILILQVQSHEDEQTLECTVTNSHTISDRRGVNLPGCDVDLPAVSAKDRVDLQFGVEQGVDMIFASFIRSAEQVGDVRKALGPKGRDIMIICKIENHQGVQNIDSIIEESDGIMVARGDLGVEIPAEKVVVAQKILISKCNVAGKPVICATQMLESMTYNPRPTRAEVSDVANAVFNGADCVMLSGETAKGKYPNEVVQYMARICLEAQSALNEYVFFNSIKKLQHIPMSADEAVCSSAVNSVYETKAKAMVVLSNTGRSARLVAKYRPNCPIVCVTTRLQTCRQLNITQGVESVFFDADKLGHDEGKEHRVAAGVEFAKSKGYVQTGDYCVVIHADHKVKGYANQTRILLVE
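Kinase-Glo luminescence read after 1 h RT reaction of 0.1 nM LmPK with 0.5 mM PEP and 0.1 mM ADP. Activity scaled between uninhibited and enzyme-free controls.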
RE007 growth inh: less growth of the S. pombe RE007 Vpr strain. S. pombe RE007 Vpr strain, BacTiter-Glo ATP luminescence, 24 h. Potency, µM (highest dose often 92.2 µM), inactives show at the top dose activity change, negative = less growth, most hits filed as inhibitors. actives 0.21% (n = 360,000). AID 651644; active means well fitted falling curve with a large enough effect; inconclusive means small, poorly fitted or top-dose-only effect; inactive means no such curve, though single readings can be large or run the other way; further: on the % scale 0 is the no-effect control and ±100 the full control effect; nearly all actives have a fitted effect of over 50% in size
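Fission yeast strain RE007, carrying one chromosomally integrated HIV-1 vpr copy, was seeded at OD 0.01 in PMG+AL medium with 23 nL pinned compound. After 24 h at 30 °C and 99% humidity, viability was read by BacTiter-Glo luminescence.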
Tb PYK inh: T. brucei pyruvate kinase inhibition | TbPYK enzyme, Kinase-Glo Plus ATP luminescence, 45 min | Potency, µM (doses to about 76.8 µM), for inactives: at the top dose activity, negative = inhibition, most hits filed as inhibitors | actives 0.12% (n = 410,000) | AID 624173; further: on the % scale 0 is the no-effect control and ±100 the full control effect; nearly all actives have a fitted effect of over 50% in size
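Enzyme and substrate buffer are dispensed first and compound is pin-transferred. ADP at 130 uM final then starts the reaction, which runs 45 min at room temperature. Detection reagent is added for 10 min before luminescence is imaged.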
NS1 function inh: blocks influenza NS1 protein function; AID 2326; actives 0.4% (n = 270,000); Potency, µM (titrated, usually from 46.1 µM), for inactives: at the highest dose activity, positive = more growth; calls by dose curve; further: actives are rising curves; nearly all actives have a fitted effect of over 50% in size
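Read-out: OD600 growth recovery of NS1-expressing budding yeast. Cells grown overnight at 30C in -URA glucose medium, washed, resuspended and diluted 1:100 in 2% galactose assay medium, pH 6.0. Same strain lacking NS1 served as positive control.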
FBPA Giardia inh: inhibitors of Giardia lamblia fructose-1,6-bisphosphate aldolase | purified Giardia FBPA | Potency, µM (titrated, usually from 59.6 µM), without a hit: at the highest dose activity, negative = inhibition, usual class: inhibitors | actives 0.71% (n = 290,000) | AID 2451; further: on the % scale 0 is the no-effect control and ±100 the full control effect; nearly all actives have a fitted effect of over 55% in size
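Giardia FBPA (40 nM reagent) was preincubated 10 min at RT with compound (up to 57.5 uM final), then substrate plus GAPDH/TPI/NAD/arsenate coupling system with diaphorase/resazurin was added; resorufin fluorescence (525/598 nm) was read after 20 min.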
Numbers without * were called inactive; ? = inconclusive; . = no result shown; [ ] = dose if it differs, or a comment. Unless noted, the call rests on the fitted dose curve; in most records, active means well fitted curve in the direction sought with a large enough effect; inconclusive means small, poorly fitted or top-dose-only effect, or another doubt; inactive means no such curve, though single readings can be large; an effect the other way counts as inactive or inconclusive. Potency means the concentration at half of the fitted maximal effect.

SMILES	Sm TGR block	LmPK inh	RE007 growth inh	Tb PYK inh	NS1 function inh	FBPA Giardia inh
O=C(O)CCc1ccc(-c2cccs2)n1CCC(=O)O	7.08µM*	7.5%	-10.9%	-7.1%	10.8%	-14.3%
Cc1cc(C(=O)Cn2ncc(Cl)c(Cl)c2=O)c(C)n1CC(F)(F)F	44.7µM*	2.0%	-4.2%	-6.8%	8.3%	-2.3%
CN(CC(=O)NCc1ccco1)S(=O)(=O)c1cccc2cccnc12	20µM*	0.4%	-11.9%	-8.0%	-13.6%	-0.2%
CC(/C=N/n1c(-c2ccc(C)cc2)n[nH]c1=S)=C\c1ccco1	-25.0%	-6.0%	-13.0%	-10.6%	17.5%	5.0%
NC(Cc1cc(I)c(Oc2ccc(O)c(I)c2)c(I)c1)C(=O)O (stereo not drawn)	.	.	.	.	.	-18.7%
O=C1C(=Cc2cccs2)Oc2ccccc21	.	.	-19.4%	10.1%	.	.
COc1ccc(-c2nc(CSCC(=O)NCc3ccco3)c(C)o2)cc1	44.7µM*	7.6%	8.0%	2.8%	-2.2%	-1.2%
CCCCNC(=O)CS(=O)Cc1nc(-c2cccc(Cl)c2)oc1C (stereo not drawn)	31.6µM*	2.4%	2.8%	-7.2%	-12.1%	-3.8%
CC1=NN(c2ccc(C)cc2)C(=O)/C1=C\C=C\c1ccccc1	-7.6%	1.3%	-4.3%	1.3%	7.7%	-0.6%
CC(C)(Oc1ccc(Cl)cc1)C(=O)NCc1ccncc1	0.9%	-1.9%	-16.8%	-5.6%	-13.3%	3.1%
CCOC(=O)[C@]12Cc3cc(Cl)ccc3[C@H]1N(C)C(=O)c1cc(OC)ccc12	.	.	0.0%	-16.1%	.	.
O=C(C1=C(O)C(=O)N(CCN2CCOCC2)C1c1ccc(Br)cc1)c1cc2ccccc2o1 (stereo not drawn)	31.6µM*	-1.8%	4.3%	3.8%	12.7%	.
CNC(=O)/C(=C\c1ccco1)NC(=O)c1ccco1	?	0.4%	4.4%	-1.5%	0.7%	6.4%
COc1ccccc1/C=C/CN1CCN(Cc2ccc(F)cc2)C(CCO)C1 (stereo not drawn)	-16.1%	-2.1%	-20.6%	-0.3%	4.2%	2.9%
C[N@+]1(CCC(=O)c2ccccc2)CC[C@H]2CC[C@H](C2)C1	.	.	.	.	0.0%	.
C=C[C@H](C)[C@](C)(O)c1ccccc1	.	.	.	.	.	0.3%
CC(CNC(=O)C1CCN(C(=O)N2CCOc3ccc(Cl)cc32)CC1)c1ccccc1 (stereo not drawn)	-7.2%	.	.	-1.1%	.	.
COc1ccc(-n2c(CN3CCC(C)CC3)nc3ccc([N+](=O)[O-])cc3c2=O)c(OC)c1	?	7.1%	-4.5%	-1.7%	5.5%	-14.9%
Cc1ccccc1NC(=O)c1nc(S(C)(=O)=O)ncc1Cl	?	-4.7%	-1.6%	-1.3%	-53.5%	7.5%
Cc1ccc(NS(=O)(=O)c2ccc3c(c2)[C@H]2C=CC[C@H]2[C@@H](c2ccc(F)cc2)N3)cc1C	?	.	.	-5.6%	.	.
CCOC(=O)C(C)Sc1nc(-c2ccco2)cc(C(F)(F)F)c1C#N (stereo not drawn)	22.4µM*	7.0%	-8.4%	-2.2%	-38.9%	-1.6%
O=[N+]([O-])c1cc(S(=O)(=O)C(F)(F)F)ccc1Sc1nc2ccccc2s1	14.1µM*	-0.2%	17.1%	-13.3%	-120.7%	-13.0%
CCCOCc1ccc(O)c2ncccc12	28.2µM*	2.0%	39.8µM*	2.7%	-79.0%	?
Cc1nn(C)c(C(=O)Sc2cccc(Cl)c2)c1[N+](=O)[O-]	1.41µM*	2.8%	-29.7%	0.9%	-30.1%	-1.1%
O=C(NC[C@H](O)c1ccccc1)c1ccccc1	.	.	.	.	.	1.2%
SMILES	Sm TGR block	LmPK inh	RE007 growth inh	Tb PYK inh	NS1 function inh	FBPA Giardia inh
Cc1ccc(S(=O)(=O)CCC(=O)N(CCN2CCOCC2)c2nc3ccccc3s2)cc1	35.5µM*	.	-11.1%	-12.3%	.	.
O=[N+]([O-])/C(=C\Nc1ccccc1)S(=O)(=O)c1ccccc1	39.8µM*	3.2%	34.1%	-3.9%	-12.3%	-12.8%
COc1ccc(N=Cc2ccccc2O)cc1	.	.	-1.0%	3.2%	.	.
Cc1ccc(NC(=O)CN2C(=O)c3cccnc3Sc3ccccc32)cc1C	0.6%	.	.	4.9%	.	.
Nc1ccc(Oc2ncccn2)cc1	35.5µM*	-2.4%	-11.3%	-5.8%	7.4%	?
O=C(/C=C\Nc1cccc(F)c1)c1ccc2c(c1)OCO2	-10.5%	12.6µM*	?	-3.7%	-62.9%	1.1%
COc1ccc(C(=O)N/N=C/c2sc(=O)n(Cc3cccc(C(=O)O)c3)c2Cl)cc1	22.4µM*	-2.0%	19.7%	-5.5%	10.8%	-0.5%
COc1ccc(NC(=O)c2nc(S(=O)(=O)Cc3cccc(C)c3)ncc2Cl)c(OC)c1	8.4%	4.3%	-10.9%	-5.7%	-1.5%	.
CCOC(=O)c1ccc(NC(=O)CSc2c3c(nc4cc(Cl)ccc24)CCCC3)cc1	1.4%	.	.	-1.6%	.	.
CCCCC[C@H](O)/C=C/[C@H]1C=CC(=O)[C@@H]1C/C=C\CCCC(=O)O	39.8µM*	8.4%	.	.	?	9.6%
Cc1ccc(Nc2cnn(C34CC5CC(CC(CC(=O)O)(C5)C3)C4)c(=O)c2Cl)cc1C	-0.7%	5.0%	9.5%	0.0%	26.1%	3.8%
N#CC(C#N)=Cc1cn(-c2ncc(C(F)(F)F)cc2Cl)c2ccccc12	7.08µM*	6.6%	-5.7%	-7.3%	0.9%	-6.7%
CCOC(=O)N/N=C1\CC(C)CC(C)(C)C1 (stereo not drawn)	-6.9%	-1.7%	-20.6%	1.7%	6.0%	-0.3%
O=C1/C(=C\c2cccc(O)c2O)SC(=S)N1Cc1ccccc1	-4.0%	-3.2%	?	-19.3%	-18.2%	?
CCOc1ccc(CNC(=O)C2CCN(C3=NS(=O)(=O)C(c4ccc(C)cc4)=C3CC)CC2)cc1	0.6%	.	.	0.9%	.	.
COc1ccc(NC(=O)c2noc3c2CCCC3)cc1Cl	9.8%	.	.	-0.8%	.	.
COc1ccccc1COn1c(=O)c(-c2ccco2)[n+]([O-])c2ccccc21	14.1µM*	0.2%	-0.2%	6.2%	8.9%	-13.2%
CC(C)CC1NC(=O)N(CC(=O)Nc2ccccc2-c2ccccc2)C1=O (stereo not drawn)	2.24µM*	4.1%	4.1%	-0.4%	.	-2.0%
COc1cccc(CCNC(=O)c2cnc3sc(N4CCOCC4)nn3c2=O)c1	8.2%	.	.	3.3%	.	.
O=C(CCc1nnc(C2CCCCC2)o1)N1CCN(C2CCCCC2)CC1	56.2µM*	-9.5%	1.5%	-2.4%	0.4%	3.2%
Cc1ccc(-c2cc(C(=O)O)c3cc(Br)ccc3n2)o1	2µM*	-25.3%	.	10µM*	17.1%	?
CCOc1ccccc1-c1ccc(C(=O)O)o1	.	.	.	.	.	26.1%[136 µM]
